Bioassay records deposited in PubChem BioAssay by several laboratories.
HIF-2a inh = inhibitors of HIF-2a. 786-0 RCC cells HIF-2a reporter, luciferase luminescence, overnight. inhibition, % at 18.8 µM. 0.72% of 360,000 active. AID 624352;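 active means inhibition of the luminescence signal of 40% or more relative to plate controls, in a single-dose primary screen at 18.75 µM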
PAX8 reporter = PAX8 transcriptional activity inhibition | RMG-I TPO-luciferase reporter, SteadyGlo, 24 h | AID 652154 | 1.2% of 360,000 active | inhibition, % at 12.6 µM;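 active means mean replicate inhibition at least 60% with every replicate also reaching 60%; inconclusive means only one of the two criteria is met; inactive means mean below 60% and not all replicates reaching 60%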;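 further: luciferase light reporting Pax8 driven TPO promoter activity; plate controls were median of neutral control wells for no effect and mitoxantrone controls for full effect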
Shn3 3UTR inh = reduces Shn3 3'UTR luciferase signal in osteoblasts. Clone20 osteoblast Shn3 3'UTR firefly luciferase, 24 h. inhibition, % at 12.5 µM. 0.52% of 360,000 active. AID 588674;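 active means mean inhibition of at least 75% with every replicate also reaching 75%; inconclusive means mean inhibition at least 75% but some replicate below; inactive means mean inhibition below 75%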;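 further: 0% = median of neutral control wells and 100% = pilot-screen positive control compound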
TRPM1 prom inh = inhibitors of MITF-driven TRPM1 promoter in melanoma cells. SK-MEL-5 TRPM1 promoter luciferase, 24 h. inhibition, % at 12.5 µM. 0.83% of 330,000 active;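 active means mean inhibition across replicates of 60% or more, whatever share of single replicates reaches that level; inconclusive means some that reach 60%, reason not given; inactive means mean inhibition across replicates below 60%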
LMP1 NFkB inh = reduces LMP1-driven NF-kappaB luciferase signal | LMP1-induced NF-kappaB luciferase reporter cells, luminescence | inhibition, % at 12.5 µM | 0.69% of 350,000 active; in the data active means inhibition above about 41%; inconclusive means no clear call, values can overlap the other calls;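 further: 0% = neutral control wells and 100% = reference inhibitor control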
Peg3 promoter = inhibitors of Peg3 promoter | HeLa PEG-Prom luciferase reporter, luminescence, overnight | inhibition, % at 20 µM | 1.7% of 360,000 active | AID 588405;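 active means inhibition of at least 50% at 20 µM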
Active calls of the source: *; ? = inconclusive; nt = not tested or not shown; ! = not confirmed by another sample. Sampled rows, rich in hits. Any-hit rate of the full collection: about 2.8%.

SMILES	HIF-2a inh	PAX8 reporter	Shn3 3UTR inh	TRPM1 prom inh	LMP1 NFkB inh	Peg3 promoter
O=C(Nc1ccc(Cl)c([N+](=O)[O-])c1)C(Sc1ccccc1)c1ccccc1 (centres undefined)	18	54	47	-4	21	53*
COc1ccc(-c2nnn(CC(=O)Nc3ccc4c(c3)OCCO4)n2)cc1OC	6	nt	85*	-9	-8	5
COc1ccc(C(=O)N/N=C/c2cc(Br)ccc2O)cc1OC	-7	82*	91*	66*	11	48
C[C@@H]1CN([C@@H](C)CO)C(=O)Cc2cc(NC(=O)Nc3ccc(F)cc3)ccc2O[C@H]1CN(C)Cc1ccc2c(c1)OCO2	nt	68*	nt	nt	nt	nt
O=C(NNC(=O)c1cccnc1SCc1cccc([N+](=O)[O-])c1)c1ccc(F)cc1	26	34	-10	-2	-3	-1
Cc1cc(C)c(S(=O)(=O)Nc2nnc(C)s2)c(C)c1	9	nt	3	4	3	5
COC(=O)C1=C(C)N(Cc2cccc(C(F)(F)F)c2)C(=NCc2ccc(C(F)(F)F)cc2)NC1c1ccc(C(F)(F)F)cc1 (centres undefined)	nt	77*	nt	nt	nt	nt
COc1ccc(CC(=O)NCCc2ccc(OC)c(OC)c2)cc1	15	-11	9	-7	3	52*
COc1cccc(-c2ccc3c(c2)[C@@H]2[C@@H](CCN2C(=O)NC2CCCCC2)[C@H](CO)N3C)c1	nt	86*	nt	nt	nt	nt
COc1ccccc1CNc1nc(NC(C)C)nc2cc(-c3ccccc3)sc12	-18	19	19	nt	nt	75*
COc1ccc2[nH]c3c(=O)n(CCCCC(=O)N4CCC(C(N)=O)CC4)c(=S)[nH]c3c2c1	0	nt	-21	1	65*	7
CCc1cccc(CC)c1NC(=O)COC(=O)c1cccc(S(=O)(=O)N2CCc3ccccc3C2)c1	7	-5	3	-7	8	-2
COc1ccc(NC(=O)Nc2ccc3c(c2)CC(=O)N([C@@H](C)CO)C[C@@H](C)[C@H](CN(C)Cc2ccc(Cl)c(Cl)c2)O3)cc1	nt	72*	nt	nt	nt	nt
C[C@H]1CN([C@@H](C)CO)S(=O)(=O)c2ccc(-c3ccncc3)cc2O[C@@H]1CN(C)C(=O)CN(C)C	nt	-8	nt	nt	nt	nt
O=[N+]([O-])c1cccc(/C=N/Nc2cc(Cl)nc(-c3ccccc3)n2)c1	-36	nt	11	7	15	2
O=C1c2ccccc2[C@@]2(Cc3ccccc3N(CCN3CCOCC3)C2=O)[C@H](c2ccc(CO)cc2)N1Cc1ccccc1Cl	nt	-11	nt	nt	nt	nt
COc1ccc(N2C(=O)CC(Cc3ccccc3)C2=O)cc1 (centres undefined)	2	-14	-5	-7	-1	-6
Cc1noc(C)c1NC(=O)N[C@@H]1CC[C@@H](CCNC(=O)C2CCCCC2)O[C@H]1CO	nt	-1	nt	nt	nt	nt
O=C(C[C@H]1CC[C@H]2[C@@H](COC[C@@H](O)CN2Cc2ccc(Oc3ccccc3)cc2)O1)N1CCCCC1	nt	100*	nt	nt	nt	nt
CCOCCCNCc1ccc(OC)cc1	12	nt	-3	2	-1	19
COCC(=O)Nc1ccc2c(c1)[C@H]1C[C@@H](CC(=O)N3CCN(C)CC3)O[C@@H](CO)[C@H]1O2	nt	-5	nt	nt	nt	nt
CC(=O)Nc1cccc(NC(=O)CSc2nc(C)c(C)c(C)c2C#N)c1	12	nt	24	38	17	-7
C[C@@H]1CN([C@@H](C)CO)S(=O)(=O)c2ccc(-c3cncnc3)cc2O[C@@H]1CN(C)C(=O)Cc1ccccc1	nt	-6	nt	nt	nt	nt
COc1ccc2sc3c(=O)[nH]c4ccccc4c3c2c1	17	nt	9	46	88*	25
O=[N+]([O-])c1ccc(-c2nc(Nc3ccc(O)cc3)c3ccccc3n2)cc1	-45	40	33	41	-24	64*
SMILES	HIF-2a inh	PAX8 reporter	Shn3 3UTR inh	TRPM1 prom inh	LMP1 NFkB inh	Peg3 promoter
CCN(CC)c1ccc(N)cc1	-33	nt	?	86*	?	18
Cc1ccc(Nc2nc(N)nc(CN3CCCCCC3)n2)c(C)c1	14	nt	-3	-1	5	-3
CCc1ccc(NC(=O)c2cnc(N3CCN(c4ccccn4)CC3)c3ccccc23)cc1	-34	32	56	43	18	65*
CC(C)c1nnc(NC(=O)CCC(=O)N2CCN(Cc3ccc(F)cc3)CC2)s1	11	-7	-2	15	5	-4
CN(C[C@@H]1N[C@@H](CO)[C@@H]1c1ccc(-c2cccc(F)c2)cc1)S(C)(=O)=O	nt	10	nt	nt	nt	nt
CC1CNC(=S)N(c2ccccc2)C1=O (centres undefined)	6	22	63	-7	2	62*
COC(=O)C[C@H]1CC[C@H]2[C@@H](COc3ccc(NC(=O)c4cc(C)on4)cc3C(=O)N2C)O1	nt	0	nt	nt	nt	nt
CC(=O)NC(c1cccc([N+](=O)[O-])c1)c1ccc2cccnc2c1O (centres undefined)	10	59	91*	44	62*	41
Oc1cccc2cc(Nc3ccccc3)cnc12	-76	94*	95*	nt	nt	-35
Cc1ccccc1-c1ccc2c(c1)O[C@H](CN(C)C(=O)Nc1ccc(C(F)(F)F)cc1)[C@@H](C)CN([C@H](C)CO)S2(=O)=O	nt	77*	nt	nt	nt	nt
Cc1ccc(-c2csc(N3CCN(CCCn4c(-c5ccncc5)nc5ccccc54)CC3)n2)cc1	-16	46	6	67*	33	36
O=C(Nc1ccc(F)cc1)N1CCCCN2[C@H](CO)[C@@H](c3ccc(C#Cc4ccccc4)cc3)[C@@H]2C1	nt	24	nt	nt	nt	nt
C[C@H](CO)N1C[C@H](C)[C@@H](CN(C)C)Oc2c(NC(=O)Cc3ccccc3)cccc2C1=O	7	-3	-1	-5	44*	7
COCCn1c(=NC(=O)c2ccc(S(=O)(=O)N3CCc4ccccc4C3)cc2)sc2cc(S(N)(=O)=O)ccc21	27	40	15	-5	7	26
C=C(C)[C@@H]1CC[C@]2(C(=O)O)CC[C@]3(C)C(CCC4[C@@]5(C)CC[C@H](O)C(C)(C)C5CC[C@]43C)C12 (some centres undefined)	2	nt	7	nt	-13	90*
O=S(=O)(c1ccc(Br)cc1)N1CCN(c2cc(-c3ccccc3)nc3ncnn23)CC1	-17	nt	50	-11	11	6
COc1ccc(NC(=O)Nc2ccc(F)c(F)c2)c(OC)c1	-110	-19	3	74*	67*	-47
C[C@H](CO)N1C[C@H](C)[C@@H](CN(C)S(=O)(=O)c2ccc(Cl)cc2)OCCCC[C@H](C)Oc2ccc(NC(=O)CCC(F)(F)F)cc2C1=O	nt	-1	nt	nt	nt	nt
O=c1ccc2[n+]([O-])c3ccc(O)cc3oc-2c1	8	81*	-28	8	-3	4
COc1ccc(S(=O)(=O)N(C)C[C@H]2Oc3c(NC(=O)Nc4ccc(C(F)(F)F)cc4)cccc3C(=O)N([C@@H](C)CO)C[C@H]2C)cc1	nt	106*	nt	nt	nt	nt
O=C(O)C1(Nc2ccccc2Cl)CCCC1	11	18	93*	10	1	12
CC(=O)Nc1ccc(S(=O)(=O)NCCC(=O)OC(C)C(=O)c2ccc(C)cc2)cc1 (centres undefined)	14	5	10	0	7	0
